# Active and inactive are the calls of the source. The calls were made as follows: active = hit-call score of the fitted dose curve at least 0.9, where 1 is the maximum; inactive = score below 0.9.
# System: not listed separately
# Assay: ATG_Sox_CIS: Attagene CIS-FACTORIAL HepG2 Assay for human SRY-box transcription factor (SOX) (AID 2282960)
# Conditions: HepG2 Attagene cis-factorial SOX reporter, mRNA; actives raise or lower the signal
# Procedure, shortened: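 Cells were transfected with reporter constructs under cis-regulatory promoters, then exposed to chemicals for 24 h. Reporter transcripts were quantified by fluorescence after RT-PCR and capillary electrophoresis; activity was fitted in both directions against DMSO.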
row,Compound,outcome
1,Cn1cc(-c2ccccc2)c(=O)c(-c2cccc(C(F)(F)F)c2)c1,inactive
2,O=C(N[C@H](c1ccccc1)[C@@H]1CN2CCC1CC2)c1c(Cl)ccc(C(F)(F)F)c1Cl,inactive
3,N#CC(Br)Br,inactive
4,COC(=O)c1ccccc1N,inactive
5,CN(C)c1ccc(C(=O)c2ccc(N(C)C)cc2)cc1,inactive
6,ClCCOCCCl,inactive
7,CC(C)(C)OOC(=O)c1ccccc1,inactive
8,CCN(CC)N=O,inactive
9,Nc1ccc(Oc2ccc(N)cc2)cc1,inactive
10,Nc1cc(Cl)cc(C(=O)O)c1Cl,inactive
11,CN(C)C(=O)Nc1ccc(Cl)cc1,inactive
12,c1ccc(C2CO2)cc1 (centres undefined),inactive
13,CCC12COCN1COC2,inactive
14,CC(C)(O)c1cnn2c(-c3ccc(F)c(-c4c(F)cccc4C#N)c3)cnc2n1,inactive
15,Clc1ccc(C(c2ccc(Cl)cc2)C(Cl)(Cl)Cl)cc1,inactive
16,CCN(CC)CCO,inactive
17,CC(C)(C)C(O)(CCc1ccc(Cl)cc1)Cn1cncn1 (centres undefined),inactive
18,CCCCCCCCCCCCCN1CC(C)OC(C)C1 (centres undefined),inactive
19,ClC1=C(Cl)C2(Cl)C3C(Cl)C=CC3C1(Cl)C2(Cl)Cl (centres undefined),inactive
20,C[N+](C)(C)CC1CO1 (centres undefined),inactive
21,CO[C@@H]1[C@H](OC(=O)NC(=O)CCl)CC[C@]2(CO2)[C@H]1[C@@]1(C)O[C@@H]1CC=C(C)C,inactive
22,CCCCOC(=O)c1ccccc1C(=O)OCc1ccccc1,inactive
23,O=C(Nc1ccccc1)c1ccccc1I,inactive
24,Oc1ccccc1Cl,inactive
25,Clc1ccccc1Cl,inactive
26,Clc1ccc(Cl)c(Cl)c1,inactive
27,CNC(=O)Oc1cccc2c1OC(C)(C)C2,inactive
28,N#CC(Br)(Br)C(N)=O,inactive

# Biological target: Transcription factor Sp1 (Homo sapiens) (UniProt P08047)
# Sequence (P08047 whole entry, looked up): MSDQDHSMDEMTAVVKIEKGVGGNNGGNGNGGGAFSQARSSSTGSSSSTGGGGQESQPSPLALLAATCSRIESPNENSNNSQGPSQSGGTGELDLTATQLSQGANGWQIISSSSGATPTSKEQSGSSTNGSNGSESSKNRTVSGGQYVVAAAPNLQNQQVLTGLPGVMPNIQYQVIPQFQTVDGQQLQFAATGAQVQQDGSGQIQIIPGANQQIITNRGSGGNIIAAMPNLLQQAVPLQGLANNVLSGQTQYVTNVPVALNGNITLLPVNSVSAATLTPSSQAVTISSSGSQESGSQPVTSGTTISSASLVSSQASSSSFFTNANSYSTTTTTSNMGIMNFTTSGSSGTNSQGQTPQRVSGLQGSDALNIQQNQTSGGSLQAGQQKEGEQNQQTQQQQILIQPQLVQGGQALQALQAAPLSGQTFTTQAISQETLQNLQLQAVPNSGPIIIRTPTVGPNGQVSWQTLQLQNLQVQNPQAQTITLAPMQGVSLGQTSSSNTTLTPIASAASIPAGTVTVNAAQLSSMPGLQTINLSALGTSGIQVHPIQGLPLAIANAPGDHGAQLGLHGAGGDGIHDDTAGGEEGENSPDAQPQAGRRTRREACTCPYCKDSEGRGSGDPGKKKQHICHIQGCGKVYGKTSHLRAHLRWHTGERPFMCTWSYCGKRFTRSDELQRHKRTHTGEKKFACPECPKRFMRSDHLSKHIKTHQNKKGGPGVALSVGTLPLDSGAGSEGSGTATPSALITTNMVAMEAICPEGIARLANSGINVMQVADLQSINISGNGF
# Assay: ATG_Sp1_CIS: Attagene CIS-FACTORIAL HepG2 Assay for human Specificity Protein 1 (Sp1) (AID 2282961)
# Conditions: HepG2 Sp1 cis-reporter transcription, actives raise or lower the signal
# Procedure, shortened: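 Measures mRNA induction of an Sp1-linked reporter in HepG2 cells 24 h post-dosing. Multiplexed reporters read by RT-PCR and capillary electrophoresis; DMSO serves as negative control and baseline.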
Compound,outcome,AC50
Cn1cc(-c2ccccc2)c(=O)c(-c2cccc(C(F)(F)F)c2)c1,inactive,
O=C(N[C@H](c1ccccc1)[C@@H]1CN2CCC1CC2)c1c(Cl)ccc(C(F)(F)F)c1Cl,inactive,
N#CC(Br)Br,inactive,
COC(=O)c1ccccc1N,inactive,
CN(C)c1ccc(C(=O)c2ccc(N(C)C)cc2)cc1,inactive,
ClCCOCCCl,inactive,
CC(C)(C)OOC(=O)c1ccccc1,inactive,
CCN(CC)N=O,inactive,
Nc1ccc(Oc2ccc(N)cc2)cc1,inactive,
Nc1cc(Cl)cc(C(=O)O)c1Cl,inactive,
CN(C)C(=O)Nc1ccc(Cl)cc1,inactive,
c1ccc(C2CO2)cc1 (centres undefined),inactive,
CCC12COCN1COC2,inactive,
CC(C)(O)c1cnn2c(-c3ccc(F)c(-c4c(F)cccc4C#N)c3)cnc2n1,inactive,
Clc1ccc(C(c2ccc(Cl)cc2)C(Cl)(Cl)Cl)cc1,,100 µM (active)
CCN(CC)CCO,inactive,
CC(C)(C)C(O)(CCc1ccc(Cl)cc1)Cn1cncn1 (centres undefined),inactive,
CCCCCCCCCCCCCN1CC(C)OC(C)C1 (centres undefined),inactive,
ClC1=C(Cl)C2(Cl)C3C(Cl)C=CC3C1(Cl)C2(Cl)Cl (centres undefined),,168 µM (active)
C[N+](C)(C)CC1CO1 (centres undefined),inactive,
CO[C@@H]1[C@H](OC(=O)NC(=O)CCl)CC[C@]2(CO2)[C@H]1[C@@]1(C)O[C@@H]1CC=C(C)C,inactive,
CCCCOC(=O)c1ccccc1C(=O)OCc1ccccc1,inactive,
O=C(Nc1ccccc1)c1ccccc1I,inactive,
Oc1ccccc1Cl,inactive,
Clc1ccccc1Cl,inactive,
Clc1ccc(Cl)c(Cl)c1,inactive,
CNC(=O)Oc1cccc2c1OC(C)(C)C2,inactive,
N#CC(Br)(Br)C(N)=O,inactive,

# System: not listed separately
# Assay: ATG_SREBP_CIS: Attagene CIS-FACTORIAL HepG2 Assay for human Sterol Regulatory Element Binding (SREBP) (AID 2282962)
# Conditions: HepG2 Attagene cis-factorial SREBP reporter, mRNA; actives raise or lower the signal
# Procedure, shortened: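 Values derive from bidirectional curve fitting with DMSO as baseline. The underlying measurement is reporter mRNA from cis-element-regulated units in transiently transfected HepG2, quantified by RT-PCR and capillary electrophoresis after 24 h exposure.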
Compound,outcome,AC50
Cn1cc(-c2ccccc2)c(=O)c(-c2cccc(C(F)(F)F)c2)c1,inactive,
O=C(N[C@H](c1ccccc1)[C@@H]1CN2CCC1CC2)c1c(Cl)ccc(C(F)(F)F)c1Cl,,5.4 µM (active)
N#CC(Br)Br,inactive,
COC(=O)c1ccccc1N,inactive,
CN(C)c1ccc(C(=O)c2ccc(N(C)C)cc2)cc1,inactive,
ClCCOCCCl,inactive,
CC(C)(C)OOC(=O)c1ccccc1,inactive,
CCN(CC)N=O,inactive,
Nc1ccc(Oc2ccc(N)cc2)cc1,inactive,
Nc1cc(Cl)cc(C(=O)O)c1Cl,inactive,
CN(C)C(=O)Nc1ccc(Cl)cc1,inactive,
c1ccc(C2CO2)cc1 (centres undefined),inactive,
CCC12COCN1COC2,inactive,
CC(C)(O)c1cnn2c(-c3ccc(F)c(-c4c(F)cccc4C#N)c3)cnc2n1,inactive,
Clc1ccc(C(c2ccc(Cl)cc2)C(Cl)(Cl)Cl)cc1,inactive,
CCN(CC)CCO,inactive,
CC(C)(C)C(O)(CCc1ccc(Cl)cc1)Cn1cncn1 (centres undefined),,1.79 µM (active)
CCCCCCCCCCCCCN1CC(C)OC(C)C1 (centres undefined),inactive,
ClC1=C(Cl)C2(Cl)C3C(Cl)C=CC3C1(Cl)C2(Cl)Cl (centres undefined),inactive,
C[N+](C)(C)CC1CO1 (centres undefined),inactive,
CO[C@@H]1[C@H](OC(=O)NC(=O)CCl)CC[C@]2(CO2)[C@H]1[C@@]1(C)O[C@@H]1CC=C(C)C,inactive,
CCCCOC(=O)c1ccccc1C(=O)OCc1ccccc1,inactive,
O=C(Nc1ccccc1)c1ccccc1I,,42.1 µM (active)
Oc1ccccc1Cl,inactive,
Clc1ccccc1Cl,inactive,
Clc1ccc(Cl)c(Cl)c1,inactive,
CNC(=O)Oc1cccc2c1OC(C)(C)C2,inactive,
N#CC(Br)(Br)C(N)=O,,169 µM (active)
